Results: PubChem BioAssay AID1159580 (chemical genetic matrix, 2015)
Several values for one entry are separate records, joined by “and”; a condition that tells them apart may be missing. Equal entries are not always repeated. Screen size: about 5,500 compounds; about 2,000 (36%) were called active. Another 18% or so got no clear call; they are omitted. Cut-off read from the data, not from the text of the source: active = normalized growth mostly below about 0.91 (no sharp cut-off); inconclusive = no clear call, values can overlap the other calls; inactive = mostly above about 0.92. The list shows a part of the results.

Assay: chemical genetic growth profiling, strain panel (AID 1159580);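 note: tested at 20 µM; growth read once vehicle control cultures reached saturation at 30 °C; 1 = growth at the plate median or of vehicle wells; lower values mean less growth of the strain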
Conditions: S. cerevisiae deletion strains, growth OD

Measured: normalized growth

COc1nc(NC(C)C)nc(NC(C)C)n1
inactive: locus YAL013W, strain DEP1, active compounds read low 1.01 | locus YAL021C, strain ccr4, active compounds read low 0.991 | locus YAL026C, strain drs2, active compounds read low 1.04 | locus YAL030W, strain snc1, active compounds read low 1.02 | locus YBL061C, strain skt5, active compounds read low 1.03 | locus YBR009C, strain hhf1, active compounds read low 1.06 | locus YBR021W, strain FUR4, active compounds read low 1.04 | locus YBR023C, strain chs3, active compounds read low 1.03 | locus YBR171W, strain sec66, active compounds read low 1.02 | locus YBR229C, strain ROT2, active compounds read low 0.999 | locus YBR231C, strain swc5, active compounds read low 1.02 | locus YBR279W, strain paf1, active compounds read low 1.01 | locus YCL011C, strain gbp2, active compounds read low 1.02 | locus YCL016C, strain dcc1, active compounds read low 1.01 | locus YCL029C, strain bik1, active compounds read low 1.02 | locus YCL069W, strain vba3, active compounds read low 1.01 | locus YCR088W, strain abp1, active compounds read low 1.02 | locus YDL005C, strain med2, active compounds read low 1.02 | locus YDL035C, strain GPR1, active compounds read low 1.02 | locus YDL040C, strain nat1, active compounds read low 1 | locus YDL074C, strain BRE1, active compounds read low 1.05 | locus YDL101C, strain DUN1, active compounds read low 1.02 | locus YDL134C, strain PPH21, active compounds read low 1 | locus YDL185W, strain tfp1, active compounds read low 1.03 | locus YDL192W, strain arf1, active compounds read low 1.03 | locus YDR001C, strain nth1, active compounds read low 1.02 | locus YDR069C, strain doa4, active compounds read low 1.02 | locus YDR101C, strain arx1, active compounds read low 1.01 | locus YDR137W, strain rgp1, active compounds read low 1.02 | locus YDR150W, strain NUM1, active compounds read low 1.01 | locus YDR159W, strain sac3, active compounds read low 1.07 | locus YDR162C, strain NBP2, active compounds read low 1.01 | locus YDR195W, strain ref2 0.995 | locus YDR297W, strain sur2, active compounds read low 1.03 | locus YDR318W, strain mcm21, active compounds read low 1.02 | locus YDR334W, strain swr1, active compounds read low 1.01 | locus YDR335W, strain msn5, active compounds read low 1.01 | locus YDR388W, active compounds read low 1.03 | locus YDR392W, strain spt3, active compounds read low 1.01 | locus YDR502C, strain sam2, active compounds read low 1.02 | locus YEL003W, strain gim4, active compounds read low 1.02 | locus YEL037C, strain rad23, active compounds read low 1.02 | locus YEL061C, strain CIN8 (second series), active compounds read low 1.03 | locus YEL061C, strain CIN8, active compounds read low 1 | locus YER015W, strain faa2, active compounds read low 1.02 | locus YER016W, strain bim1, active compounds read low 1.01 | locus YER110C, active compounds read low 1.02 | locus YER111C, strain swi4, active compounds read low 1.02 | locus YER155C, strain BEM2 (second series), active compounds read low 1.03 | locus YER155C, strain BEM2, active compounds read low 1.01 | locus YER167W, strain BCK2, active compounds read low 1.01 | locus YFR010W, strain ubp6, active compounds read low 1.03 | locus YGL078C, strain dbp3, active compounds read low 1.01 | locus YGL086W, strain mad1, active compounds read low 1.01 | locus YGL167C, strain pmr1, active compounds read low 1.02 | locus YGL173C, strain kem1, active compounds read low 1.04 | locus YGL227W, strain vid30, active compounds read low 1.04 | locus YGL240W, strain doc1, active compounds read low 1.02 | locus YGL248W, strain PDE1, active compounds read low 1.01 | locus YGL253W, strain hxk2, active compounds read low 1.03 | locus YGR078C, strain PAC10, active compounds read low 1.02 | locus YGR135W, strain pre9, active compounds read low 1.02 | locus YGR229C, strain SMI1, active compounds read low 1.02 | locus YGR252W, strain gcn5, active compounds read low 1.05 | locus YHR013C, strain ard1, active compounds read low 1.03 | locus YHR027C, strain rpn1, active compounds read low 1.03 | locus YHR030C, strain SLT2, active compounds read low 1.01 and 1.07 | locus YHR079C, strain IRE1 (second series), active compounds read low 1.02 | locus YHR079C, strain IRE1, active compounds read low 1.03 | locus YHR094C, strain hxt1, active compounds read low 1.01 | locus YHR129C, strain ARP1, active compounds read low 1.01 | locus YHR142W, strain chs7, active compounds read low 1.04 | locus YHR200W, strain rpn10, active compounds read low 1.01 | locus YIL066C, strain RNR3, active compounds read low 1.02 | locus YIL073C, strain SPO22, active compounds read low 1.08 | locus YIL125W, strain kgd1, active compounds read low 1.01 | locus YIR030C, strain dcg1, active compounds read low 1.01 | locus YJL092W, strain hpr5, active compounds read low 1.02 | locus YJL095W, strain BCK1 (second series), active compounds read low 1.04 | locus YJL095W, strain BCK1, active compounds read low 1.01 and 1.06 | locus YJL115W, strain asf1, active compounds read low 1.02 | locus YJL129C, strain trk1, active compounds read low 1.02 | locus YJL134W, strain LCB3, active compounds read low 1.01 | locus YJL154C, strain vps35, active compounds read low 1.01 | locus YJL164C, strain tpk1, active compounds read low 1.01 | locus YJL166W, strain qcr8, active compounds read low 1.03 | locus YJL168C, strain set2, active compounds read low 1.02 | locus YJL187C, strain SWE1 (second series), active compounds read low 1.01 | locus YJL187C, strain SWE1, active compounds read low 1 | locus YJR043C, strain POL32, active compounds read low 1.03 | locus YJR066W, strain TOR1, active compounds read low 1
